# In PubChem BioAssay (Tox21):
# Results filed as inconclusive are left out. A call without a number means that no potency is given here. Values without a mark were called inactive. Activity calls are given as the source filed them. Unless noted, calls come from the whole dose curve; as a rule, active = well fitted curve in the direction sought with a large enough effect in the repeat runs; inconclusive = weak or mixed curves; inactive = no such curve, though single readings can be large; an effect the other way counts as inactive or inconclusive.
# Legend:
# [1] = qHTS assay to identify small molecule antagonists of the vitamin D receptor (VDR) signaling pathway - cell viability counter screen (AID 743225); note: nearly all actives have a fitted effect of over 50% in size; note: potency is the fitted concentration of half-maximal effect
# Outline: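 HEK293T VDR-bla; cpd + 1a,25-(OH)2D3 3 nM final, 16 h 37C/5% CO2; B/G FRET substrate 2 h RT; then CellTiter-Glo 30 min RT, luminescence.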
# [2] = qHTS assay to identify small molecule agonists of the NFkB signaling pathway (AID 1159509; active = well fitted curve in the direction sought with a large enough effect in the signal ratio in the repeat runs, not every such curve was filed as active; the % refers to the signal ratio; note: series mostly up to about 61 µM)
# Outline: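 Readout: FRET fluorescence, 405 nm excitation, 460/530 nm emission; beta-lactamase expression disrupts FRET. Cells: ME-180 stably carrying NF-kB-driven bla reporter. Compound exposure 5 hr, 37 C, 5% CO2.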
# [3] = qHTS assay to identify small molecule agonists of the NFkB signaling pathway - cell viability counter screen (AID 1159515; calls by dose curve; note: nearly all actives have a fitted effect of over 55% in size; note: potency is the fitted concentration of half-maximal effect)
# Outline: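 Tox21 library compounds were tested for cytotoxicity against NFkB-bla ME-180 cells during a 5 hr exposure at 37 C. CellTiter-Glo luminescence served as the viability read-out.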
# [4] = qHTS assay to identify small molecule agonists of the endoplasmic reticulum stress response signaling pathway - cell viability counter screen (AID 1159517; calls by dose curve;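 note: HeLa cells carrying an ER stress response element beta-lactamase reporter; series mostly up to about 61 µM; nearly all actives have a fitted effect of over 50% in size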)
# Outline: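 Steps: seed 1,500 ESRE-bla HeLa cells per well; incubate overnight at 37 C, 5% CO2; add compounds in DMSO for 5 hr; run FRET substrate 2 hr RT; add CellTiter-Glo, wait 30 min, read luminescence.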
# [5] = qHTS assay to identify small molecule antagonists of the retinoid-related orphan receptor gamma (ROR-gamma) signaling pathway - cell viability counter screen (AID 1159520); note: nearly all actives have a fitted effect of over 50% in size
# Outline: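 Tet-on ROR gamma CHO cells were given compounds for 2 hr, then doxycycline hyclate at 1 uM final, and incubated 16 hr at 37 C. Viability was measured as ATP content by CellTiter-Glo luminescence.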
# [6] = target: Nuclear receptor ROR-gamma (Homo sapiens) (UniProt P51449); experiment: qHTS assay to identify small molecule antagonists of the retinoid-related orphan receptor gamma (ROR-gamma) signaling pathway (AID 1159521; note: nearly all actives have a fitted effect of over 50% in size; note: potency is the fitted concentration of half-maximal effect)
# Outline: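 Cells were plated, rested 4 h at 37 C, exposed to compounds for 2 h, then given 1 uM final doxycycline hyclate to induce RORγ expression. After 16 h, ONE-Glo luminescence from the ROR response element reporter was measured.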
# [7] = qHTS assay to identify small molecule agonists of the AP-1 signaling pathway - cell viability counter screen (AID 1159525; calls by dose curve; note: nearly all actives have a fitted effect of over 55% in size; note: potency is the fitted concentration of half-maximal effect)
# Outline: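 Same-well cytotoxicity counter screen of the Tox21 10K library in ME-180 cells. The readout is ATP-dependent luminescence after 5 h compound treatment. Data are normalised to DMSO and tetra n-octyl ammonium bromide controls.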
# [8] = qHTS assay to identify small molecule agonists of the AP-1 signaling pathway (AID 1159526; calls by dose curve)
# [9] = target: Retinoic acid receptor RXR-alpha (Homo sapiens) (UniProt P19793); experiment: qHTS assay to identify small molecule agonists of the RXR signaling pathway (AID 1159527; calls by dose curve; note: nearly all actives have a fitted effect of over 35% in size)
# Outline: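 Cells plated at 2,000/well, rested 5 hr at 37 C, pin-dosed with DMSO compound solutions, incubated 16 hr, then loaded with B/G FRET substrate for 2 hr at RT before dual-emission fluorescence reading.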
# [10] = qHTS assay to identify small molecule agonists of the RXR signaling pathway - cell viability counter screen (AID 1159529); note: nearly all actives have a fitted effect of over 50% in size; note: potency is the fitted concentration of half-maximal effect
# Outline: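 Steps: seed RXR-alpha-UAS-bla HEK 293T cells in assay medium containing 2% charcoal-stripped FBS; incubate 5 hr; add compounds in DMSO; incubate 16 hr at 37 C; after the bla read, add CellTiter-Glo and read luminescence at 30 min.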
# [11] = qHTS assay to identify small molecule antagonists of the retinoid acid receptor (RAR) signaling pathway - cell viability counter screen (AID 1159551); note: nearly all actives have a fitted effect of over 35% in size
# Outline: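 In this counter screen, the RARE-luciferase line C3RL4 was exposed for 6 h at 37 C and 5% CO2 to compounds with retinol at 1 uM final. Cellular ATP, read by luminescence, served as the viability measure.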
# [12] = qHTS assay to identify small molecule agonists of the retinoic acid receptor (RAR) signaling pathway (AID 1159553)
# Outline: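 In this cell-based screen, 1,000 C3RL4 cells per well were cultured overnight, dosed with test chemicals in DMSO for 6 hr, and assessed for RARE luciferase luminescence.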
# [13] = qHTS assay to identify small molecule antagonists of the estrogen related receptor (ERR) signaling pathway (AID 1224819)
# Outline: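 Seed ERR cells 2,000/well; rest 6 h at 37 C/5% CO2; pin compounds in DMSO; incubate 18 h at 37 C; add One-Glo; wait 30 min at room temperature; measure luminescence.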
# [14] = qHTS assay to identify small molecule agonists of the estrogen related receptor (ERR) signaling pathway (AID 1224820)
# Outline: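 Luminescence readout (One-Glo, 30 min RT) from NTP-supplied ERR cell line exposed to compounds for 18 h at 37 C. Cells seeded 2,000 per well and pre-incubated 6 h before pin-tool compound transfer.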
# [15] = system: estrogen-related receptor alpha (ERRalpha) with PGC-1alpha coactivator, human; experiment: qHTS assay to identify small molecule antagonists of the estrogen related receptor signaling pathway with the pleiotropic PPARgamma coactivator (PGC) (AID 1224821; calls by dose curve)
# Outline: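 PGC/ERR reporter cells; 6 h pre-incubation 37 C/5% CO2; pin-tool compound in DMSO, 18 h 37 C; One-Glo added, 30 min RT; luminescence read. qHTS antagonist mode.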
# [16] = qHTS assay to identify small molecule antagonists of the estrogen related receptor signaling pathway with the pleiotropic PPARgamma coactivator (PGC) cell viability counter screen (AID 1224822;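 note: series mostly up to about 46 µM; viability read after 17.5 h compound exposure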)
# Outline: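 17.5 h compound treatment of PGC/ERR cells at 37 C; readout CellTiter-Fluor fluorescence; run alongside the PGC/ERR antagonist screen to flag cytotoxic compounds.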
# [17] = qHTS assay to identify small molecule agonists of the estrogen related receptor signaling pathway with the pleiotropic PPARgamma coactivator (PGC) (AID 1224823)
# Outline: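 Luminescence readout (One-Glo, 30 min RT) from PGC/ERR cell line treated 18 h at 37 C with pin-tool-delivered DMSO compound solutions; cells plated 6 h before dosing. Quantitative HTS format.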
# [18] = qHTS assay to identify small molecule antagonists of the estrogen related receptor (ERR) signaling pathway from Tox21 library - cell viability counter screen (AID 1224834); note: nearly all actives have a fitted effect of over 30% in size; note: potency is the fitted concentration of half-maximal effect
# Outline: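 Counter screen run in ERR cells (2,000 cells/well): cells pre-incubated 6 h, then treated with compounds for 17.5 h at 37 C. Fluorescence was read 30 min after CellTiter-Fluor addition.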
# [19] = qHTS assay to identify small molecule antagonists of the retinoic acid receptor (RAR) signaling pathway (AID 1159552; note: nearly all actives have a fitted effect of over 50% in size)
# Outline: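 Retinol at 1 uM final stimulated RARE-luciferase expression in C3RL4 cells exposed to test compounds for 6 hr at 37 C. Reduced luminescence, read 30 min after detection reagent, indicated pathway antagonism.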
# Chain of Retinoic acid receptor RXR-alpha (Homo sapiens) (P19793 whole entry, looked up): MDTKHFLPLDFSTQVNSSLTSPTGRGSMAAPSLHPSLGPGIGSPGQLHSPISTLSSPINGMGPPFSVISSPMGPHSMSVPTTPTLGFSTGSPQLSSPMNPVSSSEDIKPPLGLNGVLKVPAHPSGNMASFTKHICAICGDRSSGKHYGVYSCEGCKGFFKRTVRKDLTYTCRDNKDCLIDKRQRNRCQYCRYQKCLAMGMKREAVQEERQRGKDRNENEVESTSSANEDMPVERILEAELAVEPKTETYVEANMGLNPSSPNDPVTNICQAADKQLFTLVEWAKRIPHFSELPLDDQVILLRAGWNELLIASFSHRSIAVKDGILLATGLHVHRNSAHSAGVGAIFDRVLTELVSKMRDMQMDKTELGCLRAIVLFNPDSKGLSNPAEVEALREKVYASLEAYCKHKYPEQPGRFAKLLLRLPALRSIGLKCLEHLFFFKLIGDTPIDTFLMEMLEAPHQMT
SMILES,Potency [1],outcome [2],Potency [3],Potency [4],Potency [5],Potency [6],Potency [7],outcome [8],Potency [9],Potency [10],Potency [11],Potency [12],Potency [13],outcome [14],Potency [15],outcome [16],outcome [17],Potency [18],Potency [19]
CC12CC3CC(C)(C1)CC(N)(C3)C2,inactive,inactive,inactive,inactive,inactive,inactive,inactive,inactive,inactive,inactive,inactive,inactive,inactive,inactive,inactive,inactive,inactive,inactive,
Oc1cccc2[nH]ccc12,inactive,inactive,inactive,inactive,inactive,inactive,inactive,inactive,inactive,inactive,inactive,inactive,,,,,,inactive,inactive
CCOCCC(=O)OCC,inactive,inactive,inactive,inactive,inactive,inactive,inactive,inactive,inactive,inactive,inactive,inactive,,,,,,inactive,
Cc1ccc(N(CC2=NCCN2)c2cccc(O)c2)cc1,inactive,inactive,inactive,inactive,inactive,inactive,inactive,inactive,inactive,inactive,,inactive,,,,inactive,,,inactive
CCOC(=O)N1CCC(Nc2ccc(Cl)cc2N)CC1,inactive,inactive,inactive,inactive,inactive,inactive,inactive,inactive,inactive,inactive,inactive,inactive,,,,,,,
C1=CCC2CC=CC2C1 (configuration not stated),inactive,inactive,inactive,inactive,inactive,inactive,inactive,inactive,inactive,inactive,inactive,,,,,,,inactive,
CCC(CO)(CO)[N+](=O)[O-],inactive,inactive,inactive,inactive,inactive,inactive,inactive,inactive,inactive,inactive,inactive,inactive,,,,,,inactive,inactive
CC(O)Cn1cnc2c1c(=O)n(C)c(=O)n2C (configuration not stated),inactive,inactive,inactive,inactive,inactive,inactive,inactive,inactive,inactive,inactive,inactive,inactive,,,,,,inactive,
COc1cc(NS(=O)(=O)c2ccc(N)cc2)nc(C)n1,inactive,inactive,inactive,inactive,inactive,inactive,inactive,inactive,inactive,inactive,inactive,inactive,,,,,,inactive,inactive
Cc1ccc(NC(=O)N(C)C)cc1NC(=O)N(C)C,inactive,inactive,inactive,inactive,inactive,inactive,inactive,inactive,inactive,inactive,inactive,inactive,,,,,,inactive,inactive
Cc1ccc2nc(N)[nH]c(=O)c2c1Sc1ccncc1,inactive,inactive,inactive,inactive,inactive,inactive,inactive,inactive,inactive,inactive,inactive,,,,,,,inactive,
CCCCC[C@H](O)/C=C/[C@H]1[C@H](O)CC(=O)[C@@H]1C/C=C\CCCC(=O)O,inactive,inactive,inactive,inactive,inactive,inactive,inactive,inactive,,inactive,,inactive,,,,,,inactive,
C=Cc1ccc(OC(C)=O)cc1,inactive,inactive,inactive,inactive,inactive,inactive,inactive,inactive,inactive,inactive,,inactive,,,,,,inactive,
CC(C)(C)CCCCCCOC(=O)c1ccccc1C(=O)OCCCCCCC(C)(C)C,inactive,inactive,inactive,inactive,inactive,inactive,inactive,inactive,,inactive,inactive,inactive,,,,,,inactive,
COc1cc(OC)c2ccc(=O)oc2c1,inactive,inactive,inactive,inactive,inactive,inactive,inactive,inactive,,inactive,inactive,,,,,,,inactive,
O=C(O)CN1C(=O)c2cccc3cccc(c23)C1=O,inactive,inactive,inactive,inactive,inactive,inactive,inactive,inactive,inactive,inactive,,,,,,,,inactive,
CNS(=O)(=O)c1cc(C(=O)N2CCC(CCN3C4CCC3CC(n3c(C)nc5ccccc53)C4)(c3cccc(F)c3)CC2)c(Cl)cc1F (configuration not stated),13.8 µM (active),inactive,38.9 µM (active),inactive,inactive,7.7 µM (active),24.5 µM (active),inactive,,6.16 µM (active),inactive,,,,,,,13.7 µM (active),
CC1=CC[C@@]23C[C@@H]1C(C)(C)[C@@H]2CC[C@H]3C,inactive,inactive,inactive,inactive,inactive,inactive,inactive,inactive,inactive,inactive,,inactive,,,,,,inactive,
COC(=O)CC(C(C)=O)C(=O)OC (configuration not stated),inactive,inactive,inactive,inactive,inactive,inactive,inactive,inactive,inactive,inactive,,inactive,,,,,,inactive,inactive
